# Columns and labels:
# Assay in all cases: DAPPL (digital affinity profiling via proximity ligation, sequencing); 10 mM Tris-HCl pH 7.5, 50 mM NaCl, 1 mM DTT, 4% glycerol, room temperature, 30 min; GST-TFs on glutathione beads, 16-mer random dsDNA library, 0.1% formaldehyde crosslink after washing; high values mean tight binding
# FLI1 = biological target: T1, FLI1 (Homo sapiens, UniProt Q01543 1-452); details: protein: recombinant; tags: N-terminal GST; dsDNA, one strand shown
# T1 sequence: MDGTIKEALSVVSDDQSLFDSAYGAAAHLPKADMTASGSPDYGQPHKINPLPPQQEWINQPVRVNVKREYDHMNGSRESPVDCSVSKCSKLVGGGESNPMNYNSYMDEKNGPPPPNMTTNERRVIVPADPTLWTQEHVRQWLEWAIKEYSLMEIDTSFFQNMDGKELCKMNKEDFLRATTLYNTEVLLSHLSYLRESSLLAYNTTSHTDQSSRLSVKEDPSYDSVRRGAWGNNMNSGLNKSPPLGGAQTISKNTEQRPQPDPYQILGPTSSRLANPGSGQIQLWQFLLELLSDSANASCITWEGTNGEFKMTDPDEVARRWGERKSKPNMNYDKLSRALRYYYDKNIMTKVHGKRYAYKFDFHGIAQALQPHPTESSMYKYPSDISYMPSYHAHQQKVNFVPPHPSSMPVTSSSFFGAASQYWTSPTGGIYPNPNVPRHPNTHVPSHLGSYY
# Method in brief: (§1)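 Binding signal is defined as a hexamer's read frequency for one factor over its frequency for the tag-only sample. To obtain reads, GST-fused human transcription factors were expressed in yeast, captured on glutathione beads, barcoded with DNA and pooled with that sample. Pools met 200 nmole of a 16-mer random double-stranded DNA library in Tris/NaCl/DTT/glycerol buffer for 30 min at room temperature before washing, 0.1% formaldehyde crosslinking, proximity ligation (BsaI/T4 ligase, 1 h, 37 °C), PCR and Illumina NextSeq500 sequencing.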
# ELK1 = biological target: T2, ELK1 (Homo sapiens, UniProt P19419 1-428); details: protein: recombinant; tags: N-terminal GST; dsDNA, one strand shown
# T2 sequence: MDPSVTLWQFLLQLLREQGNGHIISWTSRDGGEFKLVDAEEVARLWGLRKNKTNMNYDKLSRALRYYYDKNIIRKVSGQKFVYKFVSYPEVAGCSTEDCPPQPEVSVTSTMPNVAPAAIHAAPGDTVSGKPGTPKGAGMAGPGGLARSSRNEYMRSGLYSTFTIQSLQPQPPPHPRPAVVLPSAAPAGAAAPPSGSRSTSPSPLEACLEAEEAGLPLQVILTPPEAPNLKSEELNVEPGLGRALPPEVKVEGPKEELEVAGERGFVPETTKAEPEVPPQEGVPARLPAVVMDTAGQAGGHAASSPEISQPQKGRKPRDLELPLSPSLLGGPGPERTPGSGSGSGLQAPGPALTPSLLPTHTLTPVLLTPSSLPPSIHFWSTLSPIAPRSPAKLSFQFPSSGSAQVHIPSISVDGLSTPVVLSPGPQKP
# Method in brief: as §1
# GABPA = biological target: T3, GABPA (Homo sapiens, UniProt Q06546 1-454); details: protein: recombinant; tags: N-terminal GST; dsDNA, one strand shown
# T3 sequence: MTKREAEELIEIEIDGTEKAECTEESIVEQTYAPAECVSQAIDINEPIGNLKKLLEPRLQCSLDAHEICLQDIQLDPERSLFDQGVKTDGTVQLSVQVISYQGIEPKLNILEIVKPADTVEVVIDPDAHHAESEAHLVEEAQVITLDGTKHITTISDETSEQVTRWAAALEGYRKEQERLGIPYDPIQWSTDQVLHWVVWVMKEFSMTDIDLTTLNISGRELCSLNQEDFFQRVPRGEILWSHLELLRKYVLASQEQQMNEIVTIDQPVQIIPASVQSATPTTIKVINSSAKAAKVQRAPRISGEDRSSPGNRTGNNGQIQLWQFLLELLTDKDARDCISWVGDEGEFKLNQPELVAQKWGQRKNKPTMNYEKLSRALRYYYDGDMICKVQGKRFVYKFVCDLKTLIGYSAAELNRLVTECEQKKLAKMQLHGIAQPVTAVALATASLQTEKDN
# Method in brief: as §1
# ERG = biological target: T4, ERG (Homo sapiens, UniProt P11308 1-479); details: protein: recombinant; tags: N-terminal GST; dsDNA, one strand shown
# T4 sequence: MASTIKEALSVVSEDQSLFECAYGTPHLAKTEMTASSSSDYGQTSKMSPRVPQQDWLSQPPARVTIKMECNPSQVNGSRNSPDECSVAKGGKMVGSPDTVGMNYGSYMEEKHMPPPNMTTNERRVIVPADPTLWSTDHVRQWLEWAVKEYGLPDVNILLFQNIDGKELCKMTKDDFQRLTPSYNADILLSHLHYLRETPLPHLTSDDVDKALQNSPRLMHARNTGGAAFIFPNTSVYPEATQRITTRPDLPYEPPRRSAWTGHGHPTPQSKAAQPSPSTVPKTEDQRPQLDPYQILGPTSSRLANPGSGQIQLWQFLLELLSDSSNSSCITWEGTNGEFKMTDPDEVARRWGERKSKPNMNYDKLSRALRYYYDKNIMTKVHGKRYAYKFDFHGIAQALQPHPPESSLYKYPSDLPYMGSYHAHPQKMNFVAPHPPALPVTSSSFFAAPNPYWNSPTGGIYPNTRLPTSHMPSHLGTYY
# Method in brief: as §1
# ELF1 = ELF1 (Homo sapiens, UniProt P32519 1-619); details: protein: recombinant; tags: N-terminal GST; dsDNA, one strand shown
# Method in brief: as §1
# EHF = biological target: T5, EHF (Homo sapiens, UniProt Q9NZC4 1-300); details: protein: recombinant; tags: N-terminal GST; dsDNA, one strand shown
# T5 sequence: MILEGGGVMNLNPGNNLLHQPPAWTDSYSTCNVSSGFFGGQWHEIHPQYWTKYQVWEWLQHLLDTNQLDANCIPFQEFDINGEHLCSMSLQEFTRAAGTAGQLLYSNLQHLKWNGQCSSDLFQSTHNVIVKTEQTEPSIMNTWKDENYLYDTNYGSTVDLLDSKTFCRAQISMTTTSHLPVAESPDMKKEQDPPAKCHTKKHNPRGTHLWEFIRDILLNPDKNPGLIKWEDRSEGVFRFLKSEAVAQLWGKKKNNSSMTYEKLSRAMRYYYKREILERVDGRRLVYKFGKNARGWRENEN
# Method in brief: as §1
# SPI1 = SPI1 (Homo sapiens, UniProt P17947 1-270); details: protein: recombinant; tags: N-terminal GST; dsDNA, one strand shown
# Method in brief: as §1
# SPIB = SPIB (Homo sapiens, UniProt Q01892 1-262); details: protein: recombinant; tags: N-terminal GST; dsDNA, one strand shown
# Method in brief: as §1
# ELK3 = biological target: T6, ELK3 (Homo sapiens, UniProt P41970 1-407); details: protein: recombinant; tags: N-terminal GST; dsDNA, one strand shown
# T6 sequence: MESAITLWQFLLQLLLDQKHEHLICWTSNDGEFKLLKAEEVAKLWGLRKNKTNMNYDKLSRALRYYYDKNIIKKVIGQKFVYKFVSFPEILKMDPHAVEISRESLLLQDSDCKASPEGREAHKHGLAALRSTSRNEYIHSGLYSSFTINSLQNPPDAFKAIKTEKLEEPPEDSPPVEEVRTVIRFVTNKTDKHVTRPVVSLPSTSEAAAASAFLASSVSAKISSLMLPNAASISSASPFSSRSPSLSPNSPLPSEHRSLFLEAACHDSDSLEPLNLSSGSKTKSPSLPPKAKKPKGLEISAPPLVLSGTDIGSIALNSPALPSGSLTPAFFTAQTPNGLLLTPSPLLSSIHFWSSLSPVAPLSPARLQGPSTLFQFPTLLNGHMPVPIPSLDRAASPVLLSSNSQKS
# Method in brief: as §1
# FEV = biological target: T7, FEV (Homo sapiens, UniProt Q99581 1-238); details: protein: recombinant; tags: N-terminal GST; dsDNA, one strand shown
# T7 sequence: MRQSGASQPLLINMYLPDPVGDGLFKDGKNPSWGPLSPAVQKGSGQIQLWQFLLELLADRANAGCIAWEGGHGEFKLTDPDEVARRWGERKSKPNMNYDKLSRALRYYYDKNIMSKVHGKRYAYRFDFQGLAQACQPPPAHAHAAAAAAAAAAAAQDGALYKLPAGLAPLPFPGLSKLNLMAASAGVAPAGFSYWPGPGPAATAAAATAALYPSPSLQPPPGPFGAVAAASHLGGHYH
# Method in brief: as §1
# ETV5 = ETV5 (Homo sapiens, UniProt P41161 1-510); details: protein: recombinant; tags: N-terminal GST; dsDNA, one strand shown
# Method in brief: as §1
# HSF1 = HSF1 (Homo sapiens, UniProt Q00613 1-529); details: protein: recombinant; tags: N-terminal GST; chain copies: 3; dsDNA, one strand shown
# Method in brief: as §1
# SPIC = biological target: T8, SPIC (Homo sapiens, UniProt Q8N5J4 1-248); details: protein: recombinant; tags: N-terminal GST; dsDNA, one strand shown
# T8 sequence: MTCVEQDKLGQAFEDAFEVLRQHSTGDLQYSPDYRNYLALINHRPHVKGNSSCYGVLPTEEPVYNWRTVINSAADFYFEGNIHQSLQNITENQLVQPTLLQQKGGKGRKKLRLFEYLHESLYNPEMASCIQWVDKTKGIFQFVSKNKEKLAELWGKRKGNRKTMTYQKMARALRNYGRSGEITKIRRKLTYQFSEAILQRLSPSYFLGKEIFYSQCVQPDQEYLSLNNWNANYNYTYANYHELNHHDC
# Method in brief: as §1
# ELF4 = ELF4 (Homo sapiens, UniProt Q99607 1-663); details: protein: recombinant; tags: N-terminal GST; dsDNA, one strand shown
# Method in brief: as §1
# ELK4 = biological target: T9, ELK4 (Homo sapiens, UniProt P28324-2 1-405); details: protein: recombinant; tags: N-terminal GST; dsDNA, one strand shown
# T9 sequence: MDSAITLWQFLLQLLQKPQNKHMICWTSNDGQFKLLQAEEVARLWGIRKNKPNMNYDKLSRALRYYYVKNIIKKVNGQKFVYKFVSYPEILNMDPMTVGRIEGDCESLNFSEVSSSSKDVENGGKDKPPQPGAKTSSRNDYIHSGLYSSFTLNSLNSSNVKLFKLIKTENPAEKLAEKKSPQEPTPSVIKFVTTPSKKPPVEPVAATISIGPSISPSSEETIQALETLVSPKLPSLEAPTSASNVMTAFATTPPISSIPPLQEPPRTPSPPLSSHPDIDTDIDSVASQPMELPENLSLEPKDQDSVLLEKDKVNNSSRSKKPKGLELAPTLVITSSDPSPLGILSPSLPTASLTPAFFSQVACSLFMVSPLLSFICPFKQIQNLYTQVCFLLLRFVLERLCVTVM
# Method in brief: as §1
# ETV2 = biological target: T10, ETV2 (Homo sapiens, UniProt O00321 1-342); details: protein: recombinant; tags: N-terminal GST; dsDNA, one strand shown
# T10 sequence: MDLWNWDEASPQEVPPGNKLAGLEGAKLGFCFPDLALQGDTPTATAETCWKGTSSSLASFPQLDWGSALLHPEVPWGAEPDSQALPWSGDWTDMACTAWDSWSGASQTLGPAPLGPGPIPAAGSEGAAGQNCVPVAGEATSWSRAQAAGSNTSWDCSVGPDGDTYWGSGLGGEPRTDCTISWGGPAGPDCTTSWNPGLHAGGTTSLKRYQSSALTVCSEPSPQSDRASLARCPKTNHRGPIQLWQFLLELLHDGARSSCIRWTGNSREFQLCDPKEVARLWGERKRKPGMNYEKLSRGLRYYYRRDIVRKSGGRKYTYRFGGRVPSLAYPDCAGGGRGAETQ
# Method in brief: as §1
# ETV1 = ETV1 (Homo sapiens, UniProt P50549 1-477); details: protein: recombinant; tags: N-terminal GST; dsDNA, one strand shown
# Method in brief: as §1
# ELF4, sequence (Q99607 whole entry): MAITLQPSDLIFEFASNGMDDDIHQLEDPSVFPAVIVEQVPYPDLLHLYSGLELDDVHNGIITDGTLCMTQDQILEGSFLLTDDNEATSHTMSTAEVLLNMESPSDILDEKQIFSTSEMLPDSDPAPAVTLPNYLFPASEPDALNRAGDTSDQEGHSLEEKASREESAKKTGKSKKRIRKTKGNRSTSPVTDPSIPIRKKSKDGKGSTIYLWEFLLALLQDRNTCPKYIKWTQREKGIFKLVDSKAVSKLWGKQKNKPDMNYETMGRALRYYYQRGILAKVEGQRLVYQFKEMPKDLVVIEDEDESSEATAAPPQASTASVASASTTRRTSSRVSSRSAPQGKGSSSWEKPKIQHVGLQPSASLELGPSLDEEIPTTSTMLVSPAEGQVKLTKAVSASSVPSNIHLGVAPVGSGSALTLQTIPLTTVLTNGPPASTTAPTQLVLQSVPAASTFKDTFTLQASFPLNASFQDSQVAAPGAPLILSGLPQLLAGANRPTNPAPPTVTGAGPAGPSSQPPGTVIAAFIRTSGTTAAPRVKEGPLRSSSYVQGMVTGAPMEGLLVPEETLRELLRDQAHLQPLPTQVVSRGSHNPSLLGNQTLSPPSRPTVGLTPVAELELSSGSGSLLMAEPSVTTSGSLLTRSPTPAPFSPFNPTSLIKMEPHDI
# ELF1, sequence (P32519 whole entry): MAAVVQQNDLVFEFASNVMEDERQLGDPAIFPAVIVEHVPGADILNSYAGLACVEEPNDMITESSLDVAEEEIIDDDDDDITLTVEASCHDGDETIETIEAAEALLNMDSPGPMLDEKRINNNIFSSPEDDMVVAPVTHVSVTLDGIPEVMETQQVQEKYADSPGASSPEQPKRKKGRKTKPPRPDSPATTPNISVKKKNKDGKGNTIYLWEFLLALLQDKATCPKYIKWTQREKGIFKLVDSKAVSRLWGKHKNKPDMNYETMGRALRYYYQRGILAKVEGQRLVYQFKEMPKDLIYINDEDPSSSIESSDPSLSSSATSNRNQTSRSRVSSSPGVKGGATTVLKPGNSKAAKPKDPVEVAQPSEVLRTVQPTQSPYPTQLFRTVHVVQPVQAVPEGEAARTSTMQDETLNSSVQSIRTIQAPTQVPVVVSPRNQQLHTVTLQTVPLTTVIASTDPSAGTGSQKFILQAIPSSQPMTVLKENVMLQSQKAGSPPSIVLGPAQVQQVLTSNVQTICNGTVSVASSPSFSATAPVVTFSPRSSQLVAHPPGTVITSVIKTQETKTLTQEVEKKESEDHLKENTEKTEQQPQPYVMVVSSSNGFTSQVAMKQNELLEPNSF
# HSF1, sequence (Q00613 whole entry): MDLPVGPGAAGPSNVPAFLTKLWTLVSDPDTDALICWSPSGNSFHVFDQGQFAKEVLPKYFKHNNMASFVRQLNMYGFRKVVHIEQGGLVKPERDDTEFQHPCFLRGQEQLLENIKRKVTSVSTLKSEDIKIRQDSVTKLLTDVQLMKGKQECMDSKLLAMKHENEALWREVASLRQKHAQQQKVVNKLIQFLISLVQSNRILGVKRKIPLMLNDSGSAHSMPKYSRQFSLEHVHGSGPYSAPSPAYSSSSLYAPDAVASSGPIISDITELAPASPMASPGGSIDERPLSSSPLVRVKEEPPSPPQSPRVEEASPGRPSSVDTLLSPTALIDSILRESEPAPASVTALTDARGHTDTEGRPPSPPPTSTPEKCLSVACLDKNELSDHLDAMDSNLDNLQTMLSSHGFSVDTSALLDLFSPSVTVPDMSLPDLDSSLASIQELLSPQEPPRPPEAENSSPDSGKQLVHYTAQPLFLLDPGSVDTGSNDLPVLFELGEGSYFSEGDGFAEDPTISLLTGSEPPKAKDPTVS
# ETV1, sequence (P50549 whole entry): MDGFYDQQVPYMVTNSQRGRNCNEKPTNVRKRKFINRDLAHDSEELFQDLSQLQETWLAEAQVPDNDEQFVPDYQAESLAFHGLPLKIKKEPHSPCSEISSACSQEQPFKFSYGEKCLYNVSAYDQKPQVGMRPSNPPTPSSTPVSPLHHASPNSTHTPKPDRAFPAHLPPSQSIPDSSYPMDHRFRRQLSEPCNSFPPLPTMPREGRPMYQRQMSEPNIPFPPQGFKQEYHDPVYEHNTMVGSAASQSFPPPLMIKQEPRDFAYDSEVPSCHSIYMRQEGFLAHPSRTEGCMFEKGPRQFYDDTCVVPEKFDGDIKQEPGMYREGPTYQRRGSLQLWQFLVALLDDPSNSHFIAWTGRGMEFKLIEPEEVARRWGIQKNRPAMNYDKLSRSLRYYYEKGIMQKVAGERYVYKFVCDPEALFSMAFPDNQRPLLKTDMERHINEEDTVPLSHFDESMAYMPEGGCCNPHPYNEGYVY
# ETV5, sequence (P41161 whole entry): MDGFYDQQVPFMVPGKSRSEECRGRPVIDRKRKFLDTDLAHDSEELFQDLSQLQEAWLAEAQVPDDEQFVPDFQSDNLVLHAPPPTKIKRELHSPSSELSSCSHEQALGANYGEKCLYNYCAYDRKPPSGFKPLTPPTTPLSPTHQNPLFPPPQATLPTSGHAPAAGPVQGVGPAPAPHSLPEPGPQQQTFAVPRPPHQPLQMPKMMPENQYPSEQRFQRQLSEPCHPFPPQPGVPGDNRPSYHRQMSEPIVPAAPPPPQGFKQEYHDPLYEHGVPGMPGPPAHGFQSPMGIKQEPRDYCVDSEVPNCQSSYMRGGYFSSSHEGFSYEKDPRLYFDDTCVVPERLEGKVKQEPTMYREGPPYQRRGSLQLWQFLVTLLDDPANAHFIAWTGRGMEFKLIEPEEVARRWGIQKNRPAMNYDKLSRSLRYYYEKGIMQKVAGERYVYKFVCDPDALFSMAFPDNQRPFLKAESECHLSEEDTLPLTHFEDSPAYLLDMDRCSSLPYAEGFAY
# SPIB, sequence (Q01892 whole entry): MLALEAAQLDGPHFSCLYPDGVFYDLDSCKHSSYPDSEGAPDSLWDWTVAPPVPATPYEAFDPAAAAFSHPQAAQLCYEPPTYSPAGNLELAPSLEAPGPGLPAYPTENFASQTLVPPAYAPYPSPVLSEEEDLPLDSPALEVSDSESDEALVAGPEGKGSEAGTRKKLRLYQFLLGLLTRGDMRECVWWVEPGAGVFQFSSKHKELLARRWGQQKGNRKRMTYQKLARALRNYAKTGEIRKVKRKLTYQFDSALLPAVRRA
sequence,measurement,setting,value
TGTAGC,binding signal,FLI1,"1.1 fold enrichment (6-mer frequency, TF over GST control)"
same,binding signal,ELK1,"1.16 fold enrichment (6-mer frequency, TF over GST control)"
same,binding signal,GABPA,"1.16 fold enrichment (6-mer frequency, TF over GST control)"
same,binding signal,ERG,"1.11 fold enrichment (6-mer frequency, TF over GST control)"
same,binding signal,ELF1,"1.2 fold enrichment (6-mer frequency, TF over GST control)"
same,binding signal,EHF,"1.16 fold enrichment (6-mer frequency, TF over GST control)"
same,binding signal,SPI1,"1.17 fold enrichment (6-mer frequency, TF over GST control)"
same,binding signal,SPIB,"1.03 fold enrichment (6-mer frequency, TF over GST control)"
same,binding signal,ELK3,"1.27 fold enrichment (6-mer frequency, TF over GST control)"
same,binding signal,FEV,"1.17 fold enrichment (6-mer frequency, TF over GST control)"
same,binding signal,ETV5,"1.24 fold enrichment (6-mer frequency, TF over GST control)"
same,binding signal,HSF1,"1.02 fold enrichment (6-mer frequency, TF over GST control)"
same,binding signal,SPIC,"1.11 fold enrichment (6-mer frequency, TF over GST control)"
same,binding signal,ELF4,"1.26 fold enrichment (6-mer frequency, TF over GST control)"
same,binding signal,ELK4,"1.31 fold enrichment (6-mer frequency, TF over GST control)"
same,binding signal,ETV2,"1.24 fold enrichment (6-mer frequency, TF over GST control)"
same,binding signal,ETV1,"1.22 fold enrichment (6-mer frequency, TF over GST control)"

# Source: PMC7862700, “An all-to-all approach to the identification of sequence-specific readers for epigenetic DNA modifications on cytosine”
